From PubChem BioAssay (NCATS)
Inconclusive results are not listed. Where a call stands in place of a potency, no number is given. Activity calls are given as the source filed them. The call rests on the fitted dose curve; in most records, active means well fitted inhibition curve with a large enough effect; inconclusive means small, poorly fitted or top-dose-only effect; inactive means no such curve, though single readings can be large or run the other way.

Assays:
[1] = tested on: Zika virus NS2B-NS3 protease (unlinked complex); test: Primary screen GU Rhodamine qHTS for Zika virus inhibitors: Unlinked NS2B-NS3 protease assay (AID 1347159); further: nearly all actives have a fitted effect of over 60% in size
In short: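 Noncovalent NS2B hydrophilic domain–NS3 protease domain complex (25 nM) preincubated 15 min at room temperature with compounds (up to 114 microM) in 10 mM Tris-HCl pH 8.0, 0.01% Tween 20; 1.5 microM Rhodamine110 substrate added, fluorescence change over 15 min fitted to Hill equation.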

[2] = tested on: Zika virus NS2B-NS3 protease (linked construct); test: Primary screen NINDS Rhodamine qHTS for Zika virus inhibitors (AID 1347160); further: nearly all actives have a fitted effect of over 55% in size
In short: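 Purified linked NS2B-NS3 protease (NS2B hydrophilic domain joined to NS3 protease by flexible linker), 25 nM in 10 mM Tris-HCl pH 8.0, 0.01% Tween 20. Compounds titrated, 15 min preincubation at room temperature; 1.5 microM Rhodamine110 substrate, FITC fluorescence change over 15 min.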
Potency means the concentration at half of the fitted maximal effect.

| SMILES | Potency [1] | Potency [2] |
| --- | --- | --- |
| CC1CC(=O)C2=C(O1)OC1(C)CCC3C(C)(C)C=CC(=O)C3(C)C1C2 (stereo not given) | 28.2 µM (active) | 12.6 µM (active) |
| N[C@H]1C[C@H]1c1ccc(-c2cccc(O)c2)cc1 | inactive | inactive |
| CC1[C@@H](O)[C@@H](O)C2[C@]3(C)C(C[C@H]4OC(=O)[C@H](O)[C@]1(O)[C@@]24C)C(C)(O)C[C@H](O)[C@H]3O (stereo not given in full) | inactive | inactive |
| CC(C)=CC/C=C(/C)[C@H]1CC[C@]2(C)[C@@H]1[C@H](O)CC1[C@@]3(C)CC[C@H](O)C(C)(C)[C@@H]3[C@@H](O[C@@H]3O[C@H](CO)[C@@H](O)[C@H](O)[C@H]3O[C@@H]3O[C@@H](C)[C@H](O)[C@@H](O)[C@H]3O)C[C@]12C (stereo not given in full) | inactive | inactive |
| CC(=O)N1CCN(NC(=O)c2ccc(F)cc2)CC1 | inactive | inactive |
| CNC(=O)c1ccc2cc([C@@]3(O)CCn4cncc43)ccc2c1 | inactive | inactive |
| C[C@@H](OC(=O)/C=C/c1ccc(O)cc1)C1=C[C@]2(C=C[C@@H]3C(C(=O)O)=CO[C@@H](O[C@@H]4O[C@H](CO[C@@H]5O[C@H](CO)[C@@H](O)[C@H](O)[C@H]5O)[C@@H](O)[C@H](O)[C@H]4O)[C@@H]32)OC1=O | inactive | inactive |
| NC1CCC(N[C@@H]2C[C@H]2c2ccccc2)CC1 (stereo not given in full) | inactive | inactive |
| COc1cc(/C=C/C(=O)O[C@H]2[C@H](O)[C@@H](CO)O[C@@]2(CO)O[C@H]2O[C@H](COC(=O)c3ccc(O)cc3)[C@@H](O)[C@H](O)[C@H]2O)cc(OC)c1OC | inactive | inactive |
| CC1(C)CC[C@]2(C(=O)O)CC[C@]3(C)C(=CCC4[C@@]5(C)C[C@@H](O)[C@H](O)C(C)(C)C5CC[C@]43C)[C@@H]2[C@@H]1O (stereo not given in full) | inactive | inactive |
| CC(C)c1nc(N(C)S(C)(=O)=O)nc(-c2ccc(F)cc2)c1/C=C/[C@@H](O)C[C@@H](O)CC(=O)O | inactive | inactive |
| COC1CC(=O)C23C(=O)NC(CC(C)C)C2C(C)C(C)=CC3/C=C(\C)CCC1O (stereo not given) | inactive | inactive |
| CN1C(=O)N[C@@H](Cc2c[nH]c3c(Cl)cccc23)C1=O | inactive | inactive |
| CCCCCCc1cccc(NC(=O)[C@H](N)CCP(=O)(O)O)c1 | inactive | inactive |
| CC1(C)C(O)CCC2(C)C1C(O)C=C1COC(=O)C12O (stereo not given) | inactive | inactive |
